Results filed as inconclusive are left out. Activity calls are given as the source filed them. Unless noted, calls come from the whole dose curve; as a rule, active = well fitted curve in the direction sought with a large enough effect; inconclusive = small, poorly fitted or top-dose-only effect, or another doubt; inactive = no such curve, though single readings can be large; an effect the other way counts as inactive or inconclusive.
Legend:
[1] = qHTS for Activators of Parkin Expression: LOPAC Validation Assay (NLuc Reporter) (AID 720572)
Procedure, shortened: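 NLuc signal, read 10 min after reagent and following a prior FLuc read, is normalized to DMSO (0) and positive controls (100%). Cells: neuronal Parkin-promoter coincidence reporter line; compounds tested 7-point, 24 h, 37 C, 5% CO2.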

[2] = qHTS for Activators of Parkin Expression: LOPAC Validation Assay (FLuc Reporter) (AID 720573)
Procedure, shortened: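 Readout is FLuc luminescence from neuronal reporter cells (Parkin promoter, FLuc plus NLuc) after 24 h compound exposure in dose response. Values normalized to neutral DMSO and positive-control compounds.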

[3] = target: T1, Hexokinase-4 (Homo sapiens) + Glucokinase regulatory protein (Homo sapiens) (UniProt P35557+Q14397); assay: qHTS assay for inhibitors of recombinant human GCK-GKRP interaction: Diaphorase-coupled assay (AID 743205)
T1 sequence (P35557 whole entry, looked up): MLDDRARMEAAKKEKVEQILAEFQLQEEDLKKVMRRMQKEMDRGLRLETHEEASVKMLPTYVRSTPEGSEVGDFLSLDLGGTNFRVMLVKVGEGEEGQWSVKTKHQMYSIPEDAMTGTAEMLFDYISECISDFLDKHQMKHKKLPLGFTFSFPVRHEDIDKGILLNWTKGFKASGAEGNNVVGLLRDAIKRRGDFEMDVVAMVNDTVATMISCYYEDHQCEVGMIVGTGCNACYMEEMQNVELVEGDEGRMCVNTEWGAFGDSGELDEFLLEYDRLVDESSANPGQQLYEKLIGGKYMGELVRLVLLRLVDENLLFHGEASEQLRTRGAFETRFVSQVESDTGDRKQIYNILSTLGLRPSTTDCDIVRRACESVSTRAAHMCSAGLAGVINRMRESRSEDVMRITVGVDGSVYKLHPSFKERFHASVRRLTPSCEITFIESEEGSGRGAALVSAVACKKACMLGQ
T1 sequence (Q14397 whole entry, looked up): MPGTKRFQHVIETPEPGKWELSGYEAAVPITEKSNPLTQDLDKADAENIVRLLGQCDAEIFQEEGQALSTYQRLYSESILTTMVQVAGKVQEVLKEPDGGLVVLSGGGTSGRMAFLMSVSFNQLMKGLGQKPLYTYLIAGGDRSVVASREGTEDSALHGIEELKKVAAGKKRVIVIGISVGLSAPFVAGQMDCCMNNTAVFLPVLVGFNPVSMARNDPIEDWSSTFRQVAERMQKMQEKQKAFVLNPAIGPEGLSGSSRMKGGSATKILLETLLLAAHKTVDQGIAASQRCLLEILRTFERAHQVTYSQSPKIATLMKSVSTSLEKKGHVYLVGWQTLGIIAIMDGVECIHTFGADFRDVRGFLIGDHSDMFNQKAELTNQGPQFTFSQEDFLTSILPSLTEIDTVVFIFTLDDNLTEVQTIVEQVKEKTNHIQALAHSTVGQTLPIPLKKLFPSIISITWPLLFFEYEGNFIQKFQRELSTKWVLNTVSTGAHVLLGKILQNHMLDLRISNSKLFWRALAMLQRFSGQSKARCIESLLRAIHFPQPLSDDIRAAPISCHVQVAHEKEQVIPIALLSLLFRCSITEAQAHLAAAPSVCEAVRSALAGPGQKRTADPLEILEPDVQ
Procedure, shortened: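 Signal derives from resorufin generated by diaphorase, linked to GCK turnover of glucose (5 mM) and ATP (0.4 mM). Enzyme complex was added after a 20-minute compound preincubation and monitored for 30 minutes.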

[4] = target: T1, Hexokinase-4 (Homo sapiens) + Glucokinase regulatory protein (Homo sapiens); assay: qHTS assay for inhibitors of recombinant human GCK-GKRP interaction: ADP-Glo assay (AID 743206);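 note: plate controls were DMSO plus enzyme for no effect and no enzyme for full effect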
Procedure, shortened: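 Pin-transferred compounds meet a 15 nM GST-GCK/15 nM FLAG-GKRP/2 uM S6P mix (dispense concentrations). ATP is then added to 0.4 mM final with 5 mM glucose, and the reaction runs 60 min at room temperature. ADP is quantified luminescently.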

[5] = target: T1, Hexokinase-4 (Homo sapiens) + Glucokinase regulatory protein (Homo sapiens); assay: qHTS assay for inhibitors of recombinant human GCK-GKRP interaction: HTRF assay (AID 743207);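 note: 0% = DMSO with GCK present and -100% = DMSO wells lacking GCK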
Procedure, shortened: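 Titration screening format: recombinant GST-GCK and FLAG-GKRP at 5 nM, S6P at 2 uM, labelled anti-tag antibodies, 60 min at RT, dual-wavelength HTRF readout.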

[6] = qHTS Assay for Identifying Gametocytocidal Compounds (AID 743244);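 note: % is set by controls: 0 for no effect and ±100 for the full control effect; actives lower the fluorescent signal which means gametocytes are killed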; details: P. falciparum 3D7 stage III-V gametocytes, alamarBlue, 72 h; max response: hits give low values
Procedure, shortened: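 P. falciparum 3D7 stage III–V gametocytes (20,000 cells/well) were exposed to compounds for 72 h at 37 °C, 5% CO2. AlamarBlue was then added for 24 h; decreased resorufin fluorescence (Ex 525/Em 598 nm) indicated loss of viability.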

[7] = Natriuretic polypeptide receptor (hNpr1) antagonism - Pilot counterscreen GloSensor control cell line (AID 1347045; calls by dose curve; note: series mostly up to about 38 µM; % is set by controls: 0 for no effect and ±100 for the full control effect)
Procedure, shortened: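 Control counterscreen: luciferase cGMP-biosensor HEK293 cells (no Npr1) received compound for 30 min at room temperature after GloSensor substrate loading. Luminescence was measured before and 20 min after soluble guanylyl cyclase activation by 50 uM nitroprusside.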

[8] = target: Atrial natriuretic peptide receptor 1 (Homo sapiens) (UniProt P16066); assay: Natriuretic polypeptide receptor (hNpr1) antagonism - Pilot screen (AID 1347049; calls by dose curve;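 note: agonist-evoked cGMP luminescence read 20 min after hNppA addition; series mostly up to about 58 µM; % is set by controls: 0 for no effect and ±100 for the full control effect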)
Procedure, shortened: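 cGMP-sensor HEK293/hNpr1 cells, 1500/well, plated overnight at 37C. 2% GloSensor reagent, 2 h RT. Compound (23 nL pin transfer) 30 min RT, baseline luminescence pre-read. 0.1 nM hNppA, 20 min RT, post-read.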

[9] = target: Atrial natriuretic peptide receptor 2 (Homo sapiens) (UniProt P20594); assay: Natriuretic polypeptide receptor (hNpr2) antagonism - Pilot subtype selectivity assay (AID 1347050; calls by dose curve; note: % is set by controls: 0 for no effect and ±100 for the full control effect)
Sequence of Atrial natriuretic peptide receptor 2 (Homo sapiens) (P20594 whole entry, looked up): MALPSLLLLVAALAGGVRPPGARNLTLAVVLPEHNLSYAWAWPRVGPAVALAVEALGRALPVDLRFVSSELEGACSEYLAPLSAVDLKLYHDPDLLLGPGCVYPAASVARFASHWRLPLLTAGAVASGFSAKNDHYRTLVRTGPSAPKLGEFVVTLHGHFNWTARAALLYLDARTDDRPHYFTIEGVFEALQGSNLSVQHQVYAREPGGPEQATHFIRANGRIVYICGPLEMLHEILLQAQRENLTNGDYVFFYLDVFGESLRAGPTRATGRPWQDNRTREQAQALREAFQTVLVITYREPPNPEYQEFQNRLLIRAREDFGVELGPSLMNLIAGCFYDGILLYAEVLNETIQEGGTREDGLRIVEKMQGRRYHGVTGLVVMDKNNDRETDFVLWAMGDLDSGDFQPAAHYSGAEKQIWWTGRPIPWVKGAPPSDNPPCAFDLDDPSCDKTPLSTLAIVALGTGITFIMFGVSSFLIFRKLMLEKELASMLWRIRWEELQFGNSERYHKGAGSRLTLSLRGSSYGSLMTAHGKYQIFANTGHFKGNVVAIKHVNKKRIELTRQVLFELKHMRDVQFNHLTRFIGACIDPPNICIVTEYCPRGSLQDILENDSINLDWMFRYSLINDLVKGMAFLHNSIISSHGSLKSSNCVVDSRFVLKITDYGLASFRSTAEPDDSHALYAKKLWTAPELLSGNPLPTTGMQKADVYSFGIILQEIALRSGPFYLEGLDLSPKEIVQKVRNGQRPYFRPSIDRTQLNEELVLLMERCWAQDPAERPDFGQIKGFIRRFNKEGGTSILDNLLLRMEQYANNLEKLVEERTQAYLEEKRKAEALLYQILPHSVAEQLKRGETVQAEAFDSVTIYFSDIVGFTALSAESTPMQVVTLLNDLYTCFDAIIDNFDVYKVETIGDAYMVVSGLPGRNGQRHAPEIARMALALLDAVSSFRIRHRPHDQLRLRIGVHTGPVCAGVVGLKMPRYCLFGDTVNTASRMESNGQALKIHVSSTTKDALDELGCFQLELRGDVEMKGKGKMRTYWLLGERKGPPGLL
Procedure, shortened: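 Luminescence from a genetically encoded cGMP luciferase biosensor in hNpr2-expressing HEK293 cells is read before and 20 min after adding 1 nM hNppC. Test compounds, in interplate 1:5 titrations, are added 30-50 min ahead of the agonist.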

[10] = target: Parathyroid hormone/parathyroid hormone-related peptide receptor (Homo sapiens) (UniProt Q03431); assay: qHTS for PTHR1 Agonists: Optimization Screen against the NCGC LOPAC library (AID 1347079);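 note: GloSensor cAMP luminescence in HEK-293 GP2 cells expressing human PTHR1 with IBMX; 0% is about no effect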
Sequence of Parathyroid hormone/parathyroid hormone-related peptide receptor (Homo sapiens) (Q03431 whole entry, looked up): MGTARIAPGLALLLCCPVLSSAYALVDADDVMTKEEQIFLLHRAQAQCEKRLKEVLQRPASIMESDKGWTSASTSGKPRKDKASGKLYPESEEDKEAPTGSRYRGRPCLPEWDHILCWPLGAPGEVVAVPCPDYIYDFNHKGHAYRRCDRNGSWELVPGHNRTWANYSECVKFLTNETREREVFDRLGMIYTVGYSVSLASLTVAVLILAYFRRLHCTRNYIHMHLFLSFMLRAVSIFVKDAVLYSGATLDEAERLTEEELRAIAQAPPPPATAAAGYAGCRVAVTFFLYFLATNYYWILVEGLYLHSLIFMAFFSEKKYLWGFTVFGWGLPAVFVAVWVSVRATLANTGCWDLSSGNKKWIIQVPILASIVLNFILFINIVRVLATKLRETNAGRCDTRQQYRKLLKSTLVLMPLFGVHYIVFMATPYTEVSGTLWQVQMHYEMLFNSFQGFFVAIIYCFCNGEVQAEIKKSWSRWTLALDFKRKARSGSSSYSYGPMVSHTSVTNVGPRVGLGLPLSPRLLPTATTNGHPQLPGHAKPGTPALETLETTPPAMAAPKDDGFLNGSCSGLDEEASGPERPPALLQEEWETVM
Procedure, shortened: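 HEK-293 GP2 cells, PTHR1 + GloSensor cAMP; 3000 cells/well, o/n. Luciferin + IBMX 0.5mM each (stock), 1 hr 37C. Cpd titration, 1 hr 37C. Lum after 15 min RT. Ctrl M-PTH(1-15) top 10uM.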

[11] = qHTS for Inhibitors of the Functional Ribonucleoprotein Complex (vRNP) of Lassa (LASV) Arenavirus: LASV Primary Screen - GLuc reporter signal (AID 1347082; calls by dose curve; tested in HEK293 reporter line; note: series mostly up to about 57 µM; % is set by controls: 0 for no effect and ±100 for the full control effect; nearly all actives have a fitted effect of over 60% in size)
[12] = qHTS for Inhibitors of the Functional Ribonucleoprotein Complex (vRNP) of Lassa (LASV) Arenavirus: Viability assay - alamar blue signal for LASV Primary Screen (AID 1347083; calls by dose curve; tested in HEK293 reporter line; note: series mostly up to about 57 µM; % is set by controls: 0 for no effect and ±100 for the full control effect; nearly all actives have a fitted effect of over 80% in size)
[13] = qHTS for Inhibitors of the Functional Ribonucleoprotein Complex (vRNP) of Lymphocytic Choriomeningitis Arenaviruses (LCMV): Viability assay - alamar blue signal for LCMV Primary Screen (AID 1347085; calls by dose curve; tested in HEK293 reporter line; note: series mostly up to about 57 µM; % is set by controls: 0 for no effect and ±100 for the full control effect; nearly all actives have a fitted effect of over 80% in size)
[14] = target: Lysine-specific demethylase 5B (Homo sapiens) (UniProt Q9UGL1); assay: Optimization screen for KDM5B Histone Demethylases FDH coupled qHTS against the LOPAC library (AID 1347166); note: 0% is about no effect
Sequence of Lysine-specific demethylase 5B (Homo sapiens) (Q9UGL1 whole entry, looked up): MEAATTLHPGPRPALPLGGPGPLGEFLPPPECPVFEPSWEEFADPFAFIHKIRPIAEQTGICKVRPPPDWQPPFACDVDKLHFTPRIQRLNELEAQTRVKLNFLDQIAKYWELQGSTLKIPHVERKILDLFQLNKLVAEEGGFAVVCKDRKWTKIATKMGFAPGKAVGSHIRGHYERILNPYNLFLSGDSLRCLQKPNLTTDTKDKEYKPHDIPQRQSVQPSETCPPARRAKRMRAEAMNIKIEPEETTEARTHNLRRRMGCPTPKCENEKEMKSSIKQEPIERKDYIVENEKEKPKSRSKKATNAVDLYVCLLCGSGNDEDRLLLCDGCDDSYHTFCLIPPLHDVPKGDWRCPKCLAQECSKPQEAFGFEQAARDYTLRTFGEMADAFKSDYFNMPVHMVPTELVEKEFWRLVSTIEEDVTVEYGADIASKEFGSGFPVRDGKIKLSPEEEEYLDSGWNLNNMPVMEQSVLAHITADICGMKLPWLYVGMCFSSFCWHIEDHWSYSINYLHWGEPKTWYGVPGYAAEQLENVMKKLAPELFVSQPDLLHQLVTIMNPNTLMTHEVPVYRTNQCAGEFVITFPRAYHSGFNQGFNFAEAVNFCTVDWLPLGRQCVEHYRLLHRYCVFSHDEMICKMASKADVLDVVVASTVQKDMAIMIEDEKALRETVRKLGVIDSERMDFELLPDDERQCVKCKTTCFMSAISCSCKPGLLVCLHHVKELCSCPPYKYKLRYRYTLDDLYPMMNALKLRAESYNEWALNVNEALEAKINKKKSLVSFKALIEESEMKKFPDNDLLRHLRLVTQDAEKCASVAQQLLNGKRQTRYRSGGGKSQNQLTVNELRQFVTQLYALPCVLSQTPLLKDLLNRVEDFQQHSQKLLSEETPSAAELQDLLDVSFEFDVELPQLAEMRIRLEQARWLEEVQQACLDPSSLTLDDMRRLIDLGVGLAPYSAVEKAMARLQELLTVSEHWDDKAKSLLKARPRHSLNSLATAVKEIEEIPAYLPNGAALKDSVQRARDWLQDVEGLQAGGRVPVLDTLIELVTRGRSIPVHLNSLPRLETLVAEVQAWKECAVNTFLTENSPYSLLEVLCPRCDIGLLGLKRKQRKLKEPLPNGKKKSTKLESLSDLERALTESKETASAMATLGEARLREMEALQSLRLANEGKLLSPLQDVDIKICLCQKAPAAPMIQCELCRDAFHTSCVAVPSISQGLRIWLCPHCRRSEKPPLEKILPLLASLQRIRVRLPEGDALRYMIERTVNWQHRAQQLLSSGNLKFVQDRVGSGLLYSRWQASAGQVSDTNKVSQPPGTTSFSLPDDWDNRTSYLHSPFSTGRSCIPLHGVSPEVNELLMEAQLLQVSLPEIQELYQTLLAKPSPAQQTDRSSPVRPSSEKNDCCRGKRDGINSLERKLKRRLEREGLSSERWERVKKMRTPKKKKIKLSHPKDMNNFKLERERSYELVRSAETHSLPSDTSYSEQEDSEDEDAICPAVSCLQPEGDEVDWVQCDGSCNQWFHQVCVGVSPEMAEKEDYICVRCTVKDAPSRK
Procedure, shortened: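 KDM5BDeltaAP (200nM final) in 50mM HEPES pH 7.5, 0.01% Tween-20 was preincubated with compound for 10 min at room temperature. A substrate mix of 12.5uM H3K4Me3, 25uM a-ketoglutarate, ascorbate, Fe2+, NAD+ and formaldehyde dehydrogenase was then added. NADH fluorescence (340/450 nm) was read initially and after 30 min.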

[15] = Validation qHTS assay for inhibitors of Activation Induced Cytidine Deaminase (AID): UDG Counterscreen signal (AID 1347427); note: 0% is about no effect
Procedure, shortened: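 Fluorescence at 560 nm excitation, 665 nm emission reports UDG signal after 250 mM NaOH (2x) addition and 30 min. Enzymes (AID 1 uM, UDG 2 U/mL, at 4/3x) preincubated 10 min with compound, then 4 h with 4x 250 nM DJC20/DJC23 substrate at room temperature.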

[16] = target: Single-stranded DNA cytosine deaminase (Homo sapiens) (UniProt Q9GZX7); assay: Validation qHTS assay for inhibitors of Activation Induced Cytidine Deaminase (AID): AID signal (AID 1347429); note: % is set by controls: 0 for no effect and ±100 for the full control effect
Sequence of Single-stranded DNA cytosine deaminase (Homo sapiens) (Q9GZX7 whole entry, looked up): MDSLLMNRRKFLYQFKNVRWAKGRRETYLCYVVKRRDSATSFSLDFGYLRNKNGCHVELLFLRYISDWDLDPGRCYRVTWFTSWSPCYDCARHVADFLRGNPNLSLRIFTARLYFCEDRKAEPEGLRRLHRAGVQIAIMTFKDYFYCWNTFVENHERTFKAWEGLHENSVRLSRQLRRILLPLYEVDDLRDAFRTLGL
Procedure, shortened: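 Compounds (final up to 114 uM) preincubated with AID plus UDG; 250 nM DJC20/DJC23 substrate mix (4x stock) added, 4 hr at room temperature, then NaOH, 30 min. Read 1 fluorescence at 540 nm excitation, 590 nm emission.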

[17] = Primary qHTS for inhibitors of La Crosse Virus (LACV) - induced cell death in SH-SY5Y cells (AID 1508616);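 note: top concentration of the series differs between compounds; 0% = infected DMSO wells and 100% = uninfected DMSO wells; higher means more rescue of cells from virus-induced death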
Procedure, shortened: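 Rescue of virus-induced death was read as ATPLite luminescence after 6 days at 37C, scaled between DMSO wells with LACV and without virus. Cells were SH-SY5Y, 6000/well, infected at 0.01 MOI after compound addition.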

[18] = Primary qHTS for small molecule stabilizers of the endoplasmic reticulum resident proteome: Secreted ER Calcium Modulated Protein (SERCaMP) assay (AID 1508630); note: % is set by controls: 0 for no effect and ±100 for the full control effect
Procedure, shortened: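 The SH-SY5Y reporter protocol was run at 3 concentrations up to 38.3 uM (primary) or 11 concentrations (follow-up): 16 h compound, 100 nM thapsigargin for 4 h, then extracellular luciferase luminescence.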

O=[N+]([O-])c1ccc(O[C@@H]2O[C@H](CO)[C@@H](O)[C@H](O)[C@H]2F)c([N+](=O)[O-])c1
inactive: outcome [1] | outcome [2] | outcome [3] | outcome [4] | outcome [5] | max response [6] 12.9% | outcome [7] | outcome [8] | outcome [9] | outcome [10] | Potency [11] | Potency [12] | Potency [13] | outcome [14] | outcome [15] | outcome [16] | outcome [17] | Potency [18]
